p53 reactivator = mutant p53 re-activation in reporter cells | H1299 p53-A138V BP100-luciferase reporter, luminescence, 24 h | Potency, µM (series often up to 92.2 µM), most hits filed as activators | 320,000 compounds, 0.063% hits | AID 504706; further: nearly all actives have a fitted effect of over 45% in size
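H1299 (p53-null), stable ts p53-A138V + BP100-Luc; 1000 cells/well, Opti-MEM/10% FBS; cpd 4 pt, 1:5; 24 h, 37 deg C, 5% CO2; detection reagent 10 min RT; luminescence.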
NPC1 prom act = activators of NPC1 promoter; Huh7 NPC1 promoter luciferase reporter, 24 h; Potency, µM (highest dose often 9.22 µM), most hits filed as activators; 320,000 compounds, 2.4% hits; AID 485313; further: nearly all actives have a fitted effect of over 60% in size
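Luciferase expression driven by the NPC1 promoter was measured in stably transfected Huh7 cells after a 24 h compound incubation, using a luciferase reagent and a luminescence read.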
Rab9 prom act = activators of Rab9 promoter; Huh7 Rab9 promoter-luciferase reporter, luminescence, 24 h; Potency, µM (series often up to 9.22 µM), hits mostly activators; 320,000 compounds, 2.8% hits; further: nearly all actives have a fitted effect of over 60% in size
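Stable Rab9-luc Huh7, 1500 cells/well, 2 h settle; cmpd in DMSO, 24 h, 37 °C/5% CO2; luciferase reagent 10 min RT; luminescence.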
ELG1 genotox = induces genotoxicity in HEK293T cells with luciferase-tagged ELG1; 330,000 compounds, 1.3% hits; Potency, µM (doses to about 46 µM), usual class: activators; HEK293T ELG1-luciferase reporter, luminescence, 16 h; further: nearly all actives have a fitted effect of over 60% in size
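Cells (2,000/well) expressing the ELG1-luciferase fusion are dosed by pin tool and kept 16 hr at 37 °C, 5% CO2. Signal comes from ONE-Glo luciferase reagent after 30 min at room temperature.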
SMN2 splice up = SMN2 splice variant enhancement | HEK293 SMN2-luciferase splicing reporter, luminescence, 30-36 h | Potency, µM (series often up to 46.1 µM), actives largely listed as activators | 210,000 compounds, 2.8% hits; further: nearly all actives have a fitted effect of over 55% in size
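HEK293 cells carry an SMN2 minigene-luciferase reporter in which exon 7 inclusion puts luciferase in frame. Cells were seeded at 2000 cells/well, attached for 10-12 hours, then exposed to compounds for 30-36 hours at 37C before ONE-Glo luminescence.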
FLuc counter = counter-screen for miR-21 project: firefly luciferase inhibitors or activators. Potency, µM (top dose mostly 57.5 µM), hits mostly inhibitors. AID 588342. 360,000 compounds, 6.9% hits. P08659. purified FLuc, Km substrates, luminescence inhibition; further: nearly all actives have a fitted effect of over 55% in size
Target sequence (P08659 whole entry, looked up): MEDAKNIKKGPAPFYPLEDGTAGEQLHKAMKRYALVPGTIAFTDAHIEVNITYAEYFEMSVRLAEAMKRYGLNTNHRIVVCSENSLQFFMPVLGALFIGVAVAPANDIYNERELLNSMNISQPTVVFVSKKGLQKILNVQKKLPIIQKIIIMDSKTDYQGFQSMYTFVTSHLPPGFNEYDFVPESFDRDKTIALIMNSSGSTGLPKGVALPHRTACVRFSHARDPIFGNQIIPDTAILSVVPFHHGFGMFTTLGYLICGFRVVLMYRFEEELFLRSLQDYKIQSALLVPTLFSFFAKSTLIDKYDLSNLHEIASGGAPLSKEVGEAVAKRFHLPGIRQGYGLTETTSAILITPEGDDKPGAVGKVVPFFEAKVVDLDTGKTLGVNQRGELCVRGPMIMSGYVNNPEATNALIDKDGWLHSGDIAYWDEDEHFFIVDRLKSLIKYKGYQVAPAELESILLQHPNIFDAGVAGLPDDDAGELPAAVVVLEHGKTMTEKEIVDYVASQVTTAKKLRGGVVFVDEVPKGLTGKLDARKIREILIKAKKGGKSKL
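Purified P. pyralis luciferase (10nM final) with 10uM D-luciferin and 10uM ATP (Km levels) in 50mM Tris acetate pH 7.5, 10mM Mg acetate, 0.01% Tween-20, 0.05% BSA; qHTS 6-point titration, ~60 µM downward; luminescence read.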
Hits are given with their value; 0 = inactive; ? = inconclusive; - = not tested or not shown. Compounds with a hit are over-represented: about 7.3% of the library has one in this group of screens. The call rests on the fitted dose curve; in most records, active means well fitted curve in the direction sought with a large enough effect; inconclusive means small, poorly fitted or top-dose-only effect, or another doubt; inactive means no such curve, though single readings can be large; an effect the other way counts as inactive or inconclusive.

SMILES | p53 reactivator | NPC1 prom act | Rab9 prom act | ELG1 genotox | SMN2 splice up | FLuc counter
FC(F)(F)c1cc(CN2CC3(CCNCC3)C2)cc(C(F)(F)F)c1 | - | - | - | - | 0 | -
Cc1c(C)n(Cc2ccccc2)c2ccc(C(=O)OCCN(C)C)cc12 | 0 | 0 | 0 | 0 | - | 21µM
CCCCN1CCC(n2c(=O)[nH]c3ccccc32)CC1 | - | 0 | 0 | - | ? | -
COc1cc(-c2nnc(CSc3nnc(Nc4ccc(C(C)C)cc4)s3)o2)cc(OC)c1OC | 0 | 0 | 0 | 0 | ? | 5.4µM
Cc1ccc(NC(=O)C2CC(=O)N(c3ccc(OC(C)C)cc3)C2)cc1 (stereo not drawn) | - | - | - | - | 0 | 0
COc1ccc2nc(N3C(=O)/C(=C/c4ccc(Cl)cc4)NC3=S)sc2c1 | 0 | 0 | 0 | 0 | 0 | 16.9µM
Cc1ccc(C(=O)c2oc3ccccc3c2N)cc1 | ? | ? | ? | ? | 12.6µM | 16.9µM
O=C(c1ccc(-c2ccc([N+](=O)[O-])cc2Cl)o1)N1CCOCC1 | 0 | 0 | ? | ? | ? | 16.9µM
Cc1cc(=O)n2nc(N(C)CC(=O)NCc3ccc(Cl)cc3)sc2n1 | - | - | - | - | 0 | 0
COC(=O)C(Cc1c[nH]c2ccccc12)NC(=O)c1ccc2nc[nH]c2c1 (stereo not drawn) | 0 | 0 | 0 | 0 | - | 2.39µM
O=C(O)c1cc(-c2ccc(Br)s2)nc2ccccc12 | 0 | 0 | 0 | 0 | - | 8.49µM
NC(=O)C1CCN(c2nc(-c3cc4ccccc4o3)cs2)CC1 | 0 | ? | ? | 0 | - | 11µM
CC(=O)/C(C#N)=C1\NC(=O)C(Cc2ccc(F)cc2)S1 (stereo not drawn) | 0 | 0 | 0 | 0 | - | 0
CC(C)NC(=O)c1onc(CSc2ccccc2)c1C(=O)O | 0 | 0 | 0 | 0 | 0 | 0
COc1ccc(OC)c(NC(=O)c2ccc(-c3csc(C)n3)cc2)c1 | 0 | 0 | 0 | 0 | - | 5.4µM
COc1ccc2oc(C(=O)Nc3nccs3)c(C)c2c1 | 0 | 1.12µM | 1.12µM | 0.517µM | - | 0.536µM
CCOC(=O)c1cc2c(=O)c3cc(C)ccc3oc2nc1C | ? | 2.82µM | 3.16µM | ? | - | 1.9µM
COc1ccccc1Nc1nnc(SCc2nnc(-c3cc(OC)c(OC)c(OC)c3)o2)s1 | 0 | 0 | 0 | 0 | 0 | 0
COc1cccc(-c2csc(NC(=O)Nc3ccccc3)n2)c1 | 0 | 0 | 0 | 0 | - | 13.5µM
CCOc1ccc(NC(=O)c2cc3c(s2)-c2ccccc2OC3)cc1 | - | - | - | - | 0 | 0
C=CCNc1ncnc2c1cnn2-c1cccc(C)c1 | 0 | 2.5µM | 1.4µM | 2.9µM | 11µM | 4.8µM
COc1ccc(CCN(C)C(=O)c2cc(-c3ccccc3)nc3ccc(C)cc23)cc1OC | 0 | ? | 0 | ? | - | 2.4µM
O=c1oc2ccc(Br)cc2cc1-c1nc2ccccc2o1 | 0 | 0 | 0 | 0 | 0 | 0
CS(=O)(=O)c1ccccc1C(=O)Nc1nc2ccccc2[nH]1 | 0 | 0 | 0 | 0 | - | 0
CCSc1ncccc1-c1nc2ccccc2[nH]1 | 0 | ? | 0 | ? | ? | ?
SMILES | p53 reactivator | NPC1 prom act | Rab9 prom act | ELG1 genotox | SMN2 splice up | FLuc counter
Cc1cccc(/C=N/NC(=O)c2cccc(NC(=O)c3ccccc3)c2)n1 | 0 | 0 | 0 | 0 | - | 11µM
CC(C)(C)Cc1nnc(NC(=O)c2ccc3c(c2)OCO3)s1 | ? | 2.24µM | 2.24µM | ? | - | ?
Cc1cnc(C(=O)Nc2ccc(N3CCCCC3)cc2)cn1 | 0 | 3.5µM | 3.2µM | ? | 11µM | 7.6µM
Cc1cccc(C(=O)Nc2ccc(OCc3cc(=O)n4ccc(C)cc4n3)cc2)c1 | - | - | - | - | - | 0
CCCNC(=O)c1cnc2sc(N3CCCCCC3)nn2c1=O | - | - | - | - | - | 0
CC(C)C[C@@H](CC(=O)N[C@H](CC(=O)N[C@@H]1CCNC[C@H]1C(=O)N[C@H](CC(=O)N[C@@H](CCC(=O)O)CC(=O)O)Cc1ccccc1)C(C)C)NC(=O)[C@@H]1CNCC[C@H]1N | - | - | - | - | 0 | -
CC(NC(=O)c1ccc(N(C)C)cc1)c1ccc(F)cc1 (stereo not drawn) | 0 | 0 | 0 | 0 | 0 | 0
COCCCNC(=O)c1ccc(Cn2c(=O)c3ccccc3n(CC(=O)Nc3c(C)cccc3C)c2=O)cc1 | - | - | - | - | ? | 0
COc1ccc(NC(=O)CSc2ccccc2)c(OC)c1 | ? | ? | 4µM | 0 | 22µM | 27µM
CCc1ccc(CNC(=O)c2ccc3c(c2)c(C)c(C)n3Cc2ccccc2)cc1 | - | - | - | - | - | 0
